Hit rate of the full screen: of about 5,500 compounds, about 2,000 (36%) were called active. Roughly 18% stayed inconclusive and do not appear here. Rule as the data show it: active = normalized growth mostly below about 0.91 (no sharp cut-off); inconclusive = no clear call, values can overlap the other calls; inactive = mostly above about 0.92. The list shows a part of the results.
Experiment: chemical genetic growth profiling, strain panel (AID 1159580);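 also: tested at 20 µM; growth read once vehicle control cultures reached saturation at 30 °C; 1 = growth at the plate median or of vehicle wells; lower values mean less growth of the strain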
Conditions: growth OD

Measured: normalized growth

Cn1cnc([N+](=O)[O-])c1Sc1ncnc2nc[nH]c12
inactive: S. cerevisiae deletion strains, locus YKL009W, strain mrt4, stronger effect = lower value 0.983 | S. cerevisiae deletion strains, locus YKL068W, stronger effect = lower value 0.997 | S. cerevisiae deletion strains, locus YKL085W, strain MDH1 (second series), stronger effect = lower value 1 | S. cerevisiae deletion strains, locus YKL085W, strain MDH1, stronger effect = lower value 1 | S. cerevisiae deletion strains, locus YKL160W, strain elf1, stronger effect = lower value 1.04 | S. cerevisiae deletion strains, locus YKL190W, strain CNB1, stronger effect = lower value 1.01 | S. cerevisiae deletion strains, locus YKR001C, strain vps1, stronger effect = lower value 0.988 | S. cerevisiae deletion strains, locus YKR026C, strain gcn3, stronger effect = lower value 1.01 | S. cerevisiae deletion strains, locus YKR091W, strain srl3, stronger effect = lower value 1.01 | S. cerevisiae deletion strains, locus YLL001W, strain dnm1, stronger effect = lower value 1.02 | S. cerevisiae deletion strains, locus YLL026W, stronger effect = lower value 1.03 | S. cerevisiae deletion strains, locus YLL041C, strain sdh2, stronger effect = lower value 1.02 | S. cerevisiae deletion strains, locus YLR027C, strain aat2, stronger effect = lower value 1.02 | S. cerevisiae deletion strains, locus YLR039C, strain RIC1, stronger effect = lower value 1.09 | S. cerevisiae deletion strains, locus YLR058C, strain SHM2, stronger effect = lower value 1.01 | S. cerevisiae deletion strains, locus YLR102C, strain apc9, stronger effect = lower value 0.993 | S. cerevisiae deletion strains, locus YLR113W, strain HOG1, stronger effect = lower value 1.03 | S. cerevisiae deletion strains, locus YLR221C, strain rsa3, stronger effect = lower value 1.01 | S. cerevisiae deletion strains, locus YLR258W, strain gsy2, stronger effect = lower value 1.02 | S. cerevisiae deletion strains, locus YLR262C, strain YPT6 (second series), stronger effect = lower value 0.996 | S. cerevisiae deletion strains, locus YLR262C, strain YPT6, stronger effect = lower value 1.1 | S. cerevisiae deletion strains, locus YLR268W, strain sec22, stronger effect = lower value 0.981 | S. cerevisiae deletion strains, locus YLR320W, strain mms22, stronger effect = lower value 1.01 | S. cerevisiae deletion strains, locus YLR330W, strain CHS5, stronger effect = lower value 1.01 | S. cerevisiae deletion strains, locus YLR342W, strain FKS1 (second series), stronger effect = lower value 1.01 | S. cerevisiae deletion strains, locus YLR342W, strain FKS1, stronger effect = lower value 1.02 | S. cerevisiae deletion strains, locus YLR357W, strain rsc2, stronger effect = lower value 1 | S. cerevisiae deletion strains, locus YLR370C, strain arc18, stronger effect = lower value 1.03 | S. cerevisiae deletion strains, locus YLR371W, strain rom2, stronger effect = lower value 0.984 | S. cerevisiae deletion strains, locus YLR384C, strain iki3, stronger effect = lower value 1.03 | S. cerevisiae deletion strains, locus YLR418C, strain cdc73, stronger effect = lower value 1 | S. cerevisiae deletion strains, locus YML016C, strain PPZ1, stronger effect = lower value 1.02 | S. cerevisiae deletion strains, locus YML032C, strain rad52, stronger effect = lower value 0.989 | S. cerevisiae deletion strains, locus YML120C, strain ndi1, stronger effect = lower value 0.999 | S. cerevisiae deletion strains, locus YML124C, strain tub3, stronger effect = lower value 0.994 | S. cerevisiae deletion strains, locus YMR058W, strain fet3, stronger effect = lower value 1.01 | S. cerevisiae deletion strains, locus YMR078C, strain ctf18, stronger effect = lower value 0.985 | S. cerevisiae deletion strains, locus YMR125W, strain sto1, stronger effect = lower value 1.01 | S. cerevisiae deletion strains, locus YMR129W, stronger effect = lower value 1.01 | S. cerevisiae deletion strains, locus YMR205C, strain PFK2, stronger effect = lower value 1.02 | S. cerevisiae deletion strains, locus YMR223W, strain ubp8, stronger effect = lower value 0.994 | S. cerevisiae deletion strains, locus YMR231W, strain pep5, stronger effect = lower value 1.02 | S. cerevisiae deletion strains, locus YMR263W, strain SAP30, stronger effect = lower value 0.999 | S. cerevisiae deletion strains, locus YMR307W, strain GAS1, stronger effect = lower value 1.11 | S. cerevisiae deletion strains, locus YNL067W, strain RPL9B, stronger effect = lower value 0.99 | S. cerevisiae deletion strains, locus YNL071W, strain lat1, stronger effect = lower value 1.03 | S. cerevisiae deletion strains, locus YNL153C, strain GIM3, stronger effect = lower value 0.995 | S. cerevisiae deletion strains, locus YNL175C, strain NOP13, stronger effect = lower value 1.01 | S. cerevisiae deletion strains, locus YNL183C, strain NPR1, stronger effect = lower value 1 | S. cerevisiae deletion strains, locus YNL197C, strain WHI3, stronger effect = lower value 1 | S. cerevisiae deletion strains, locus YNL209W, strain ssb2, stronger effect = lower value 1.04 | S. cerevisiae deletion strains, locus YNL224C, strain SQS1, stronger effect = lower value 0.966 | S. cerevisiae deletion strains, locus YNL233W, strain BNI4, stronger effect = lower value 1 | S. cerevisiae deletion strains, locus YNL248C, strain rpa49, stronger effect = lower value 1.06 | S. cerevisiae deletion strains, locus YNL250W, strain rad50, stronger effect = lower value 0.99 | S. cerevisiae deletion strains, locus YNL271C, strain bni1, stronger effect = lower value 0.993 | S. cerevisiae deletion strains, locus YNL298W, strain CLA4, stronger effect = lower value 0.995 | S. cerevisiae deletion strains, locus YNL307C, strain MCK1, stronger effect = lower value 0.981 | S. cerevisiae deletion strains, locus YNL322C, strain KRE1 (second series), stronger effect = lower value 1.02 | S. cerevisiae deletion strains, locus YNL322C, strain KRE1, stronger effect = lower value 1.01 | S. cerevisiae deletion strains, locus YNR049C, strain mso1, stronger effect = lower value 1.01 | S. cerevisiae deletion strains, locus YNR052C, strain pop2, stronger effect = lower value 0.99 | S. cerevisiae deletion strains, locus YOL006C, strain TOP1, stronger effect = lower value 1 | S. cerevisiae deletion strains, locus YOL012C, strain htz1 1.34 | S. cerevisiae deletion strains, locus YOL147C, strain pex11, stronger effect = lower value 0.988 | S. cerevisiae deletion strains, locus YOR001W, strain rrp6, stronger effect = lower value 1.01 | S. cerevisiae deletion strains, locus YOR061W, strain CKA2, stronger effect = lower value 1.02 | S. cerevisiae deletion strains, locus YOR069W, strain VPS5, stronger effect = lower value 1.01 | S. cerevisiae deletion strains, locus YOR070C, strain gyp1, stronger effect = lower value 1.03 | S. cerevisiae deletion strains, locus YOR080W, strain dia2, stronger effect = lower value 1.02 | S. cerevisiae deletion strains, locus YOR083W, strain WHI5 (second series), stronger effect = lower value 1.02 | S. cerevisiae deletion strains, locus YOR083W, strain WHI5, stronger effect = lower value 0.98 | S. cerevisiae deletion strains, locus YOR106W, strain vam3, stronger effect = lower value 1.04 | S. cerevisiae deletion strains, locus YOR136W, strain idh2, stronger effect = lower value 0.979 | S. cerevisiae deletion strains, locus YOR144C, strain elg1, stronger effect = lower value 0.987 | S. cerevisiae deletion strains, locus YOR184W, strain ser1, stronger effect = lower value 0.981 | S. cerevisiae deletion strains, locus YOR231W, strain MKK1, stronger effect = lower value 1.06 | S. cerevisiae deletion strains, locus YOR265W, strain rbl2, stronger effect = lower value 1.02 | S. cerevisiae deletion strains, locus YOR270C, strain vph1, stronger effect = lower value 1.05 | S. cerevisiae deletion strains, locus YOR290C, strain snf2, stronger effect = lower value 1.04 | S. cerevisiae deletion strains, locus YOR316C, strain cot1, stronger effect = lower value 0.996 | S. cerevisiae deletion strains, locus YPL051W, strain arl3, stronger effect = lower value 1.04 | S. cerevisiae deletion strains, locus YPL078C, strain atp4, stronger effect = lower value 1.03 | S. cerevisiae deletion strains, locus YPL106C, strain sse1, stronger effect = lower value 1.03 | S. cerevisiae deletion strains, locus YPL240C, strain hsp82, stronger effect = lower value 1.05 | S. cerevisiae deletion strains, locus YPL241C, strain CIN2, stronger effect = lower value 1 | S. cerevisiae deletion strains, locus YPL256C, strain CLN2, stronger effect = lower value 1.05 | S. cerevisiae deletion strains, locus YPR119W, strain clb2, stronger effect = lower value 0.991 | S. cerevisiae deletion strains, locus YPR141C, strain kar3, stronger effect = lower value 0.99 | S. cerevisiae deletion strains, locus YPR163C, strain tif3, stronger effect = lower value 0.981 | S. cerevisiae deletion strains, locus YPR167C, strain met16, stronger effect = lower value 0.989 | S. cerevisiae deletion strains, strain wtn01, stronger effect = lower value 0.988 | S. cerevisiae strains, strain wild type, stronger effect = lower value 1.01

Reference: PubChem BioAssay AID1159580 (chemical genetic matrix, 2015)
